Most compounds without a hit are left out; they make up all but 4.1% or so of the library.
DAX1 inh-1: inhibitors of human orphan nuclear receptor DAX1 (NR0B1) | P51843 | HEK293 Gal4-DAX1 luciferase reporter, luminescence | inhibition, % at 6.75 µM | 0.99% of 340,000 active | AID 504766;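 active = inhibition above the mean over all tested compounds plus 3 SD, cut at about 4.2% in these data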;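 note: inhibition shows as a rise in luminescence from relieved DAX1 repression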
Target sequence (P51843 207-470 limits assumed): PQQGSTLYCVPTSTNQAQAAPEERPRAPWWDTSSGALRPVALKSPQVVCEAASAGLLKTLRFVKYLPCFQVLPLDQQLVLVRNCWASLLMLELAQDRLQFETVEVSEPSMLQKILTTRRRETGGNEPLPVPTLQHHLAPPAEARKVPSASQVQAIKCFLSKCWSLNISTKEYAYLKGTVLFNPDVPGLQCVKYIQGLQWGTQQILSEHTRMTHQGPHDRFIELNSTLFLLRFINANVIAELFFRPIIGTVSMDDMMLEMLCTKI
DAX1 inh-2: DAX1 (NR0B1) inhibition, primary screen; AID 652010; inhibition, % at 6.8 µM; HEK293T StAR-luciferase reporter, SF-1/DAX-1 repression relief; 1.1% of 370,000 active;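 active = inhibition above the mean over all tested compounds plus 3 SD, cut at about 3.6% in these data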;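 note: higher inhibition means more luminescence from relief of DAX-1 repression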
hcDAF-12 act: H. contortus DAF-12 activation, primary screen; activation, % at 6.8 µM; 1.4% of 370,000 active; HEK293 hcDAF-12 lit1-tk-luc reporter, luminescence; 0% DMSO, 100% Δ7-dafachronic acid;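 active = activation above the mean of all tested compounds plus 3 SD, cut at about 5.5% in these data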
ssDAF-12 act: activates DAF-12 receptor from parasite S. stercoralis; 1% of 370,000 active; HEK293 ssDAF-12/GRIP1 lit1-tk-luc reporter, luminescence; % of 3 µM dafachronic acid response; activation, % at 6.8 µM; AID 652126;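 active = activation above the mean over all tested compounds plus 3 SD, cut at about 0.9% in these data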
hgDAF12 agonist: agonists of H. glycines DAF-12 nuclear receptor | HEK293 GAL4-hgDAF12 UAS-luciferase reporter, agonist luminescence; normalized to butyrate control | activation, % at 6.8 µM | 1.8% of 370,000 active;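 active = activation above a cutoff set at the mean of all screened compounds plus 3 SD, cut at about 10% in these data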
LXR ag: LXR-beta agonism as hcDAF-12 counter-screen. 3,400 tested, under 10 active. activation, % at 6.8 µM. AID 743027. HEK293 Gal4-LXR tk-luc reporter, luminescence, 24 h; normalized: DMSO 0%, positive control 100%. shares compounds with hcDAF-12 act;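 active = mean percent activation of the reporter above a cutoff set as the average over tested compounds plus their standard deviation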
Target sequence (P55055 whole entry, looked up, the tested form may be a part): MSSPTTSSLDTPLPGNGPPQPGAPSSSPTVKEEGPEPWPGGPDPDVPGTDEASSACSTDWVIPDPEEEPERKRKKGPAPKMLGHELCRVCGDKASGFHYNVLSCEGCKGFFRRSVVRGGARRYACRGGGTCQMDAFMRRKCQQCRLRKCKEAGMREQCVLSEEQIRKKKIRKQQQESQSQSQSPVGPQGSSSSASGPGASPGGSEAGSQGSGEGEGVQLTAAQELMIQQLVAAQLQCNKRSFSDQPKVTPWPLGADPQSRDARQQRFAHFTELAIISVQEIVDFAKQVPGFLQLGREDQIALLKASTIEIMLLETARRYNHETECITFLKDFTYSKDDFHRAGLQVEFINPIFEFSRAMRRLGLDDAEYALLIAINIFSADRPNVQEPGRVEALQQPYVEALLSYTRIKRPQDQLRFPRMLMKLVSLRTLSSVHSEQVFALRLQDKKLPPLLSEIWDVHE
hcDAF12 ag: hcDAF-12 agonism, confirmation assay; shares compounds with hcDAF-12 act; HEK293 hcDAF-12 lit1-tk-luc reporter, luminescence; % of Δ7-dafachronic acid response; activation, % at 6.8 µM; 61% of 3,400 active; AID 743032;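 active = mean activation across triplicate tests above the threshold derived from the earlier primary screen, cut at about 5.5% in these data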
hgDAF12 ag: hgDAF-12 agonism, confirmation assay. activation, % at 6.8 µM. 80% of 3,300 active. shares compounds with hgDAF12 agonist. HEK293 GAL4-hgDAF12 luciferase reporter, agonist mode; percent of butyrate response;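 active = mean activation over triplicate wells above the hit cutoff derived from the earlier primary screen, cut at about 11% in these data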
LXRb DAF12 ctr: LXR-beta agonism as DAF-12 counter-screen; shares compounds with hgDAF12 agonist; HEK293 Gal4-LXR luciferase reporter, 24 h; activation, % at 6.8 µM; 3,300 tested, under 10 active; AID 743051;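 active = mean activation of the triplicate above a set limit carried over from the primary screen, none filed active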
Hits are given with their value.

How did COC(=O)C1Cc2c([nH]c3ccccc23)C2CCC(=O)N12 (centres undefined) do in these assays?
DAX1 inh-1: inactive; DAX1 inh-2: inactive; hcDAF-12 act: inactive; ssDAF-12 act: inactive; hgDAF12 agonist: inactive

How did CC(C)c1ccc(NC(=O)c2snc3ccc(Cl)cc23)cc1 do in these assays?
DAX1 inh-1: inactive; DAX1 inh-2: 3.8; hcDAF-12 act: 11; ssDAF-12 act: 2.7; hgDAF12 agonist: 20; LXR ag: inactive; hcDAF12 ag: 12; hgDAF12 ag: 17; LXRb DAF12 ctr: inactive

Results for COc1ccc(NS(=O)(=O)c2cccc(C(=O)NCC(c3ccc(OC)cc3)N3CCCCC3)c2)cc1 (centres undefined) ?
DAX1 inh-1: inactive; DAX1 inh-2: inactive; hcDAF-12 act: inactive; ssDAF-12 act: inactive; hgDAF12 agonist: inactive

How did CN(C)C(=O)c1nc2ccc(Cl)cn2c1CN1CCCC(OCc2cccnc2)C1 (centres undefined) do in these assays?
DAX1 inh-1: inactive; DAX1 inh-2: inactive; hcDAF-12 act: inactive; ssDAF-12 act: inactive; hgDAF12 agonist: inactive

How did Cc1ccc(-c2nc3cccnc3s2)cc1NC(=O)c1ccco1 do in these assays?
DAX1 inh-1: inactive; DAX1 inh-2: inactive; hcDAF-12 act: 13.3; ssDAF-12 act: inactive; hgDAF12 agonist: inactive; LXR ag: inactive; hcDAF12 ag: inactive

What do the screens show for `O=C(Nc1nc2ccccc2[nH]1)c1cccc(Cl)c1`?
DAX1 inh-1: inactive; DAX1 inh-2: inactive; hcDAF-12 act: 8.2; ssDAF-12 act: inactive; hgDAF12 agonist: 16; LXR ag: inactive; hcDAF12 ag: 5.8; hgDAF12 ag: 17; LXRb DAF12 ctr: inactive

Results for OC1CCC(Nc2ccn3nc(-c4cccc(Cl)c4)cc3n2)CC1 (centres undefined) ?
DAX1 inh-2: inactive; hcDAF-12 act: inactive; ssDAF-12 act: inactive; hgDAF12 agonist: inactive

Results for Cc1scc(C(=O)N/N=C/c2ccc(Cl)s2)c1C ?
DAX1 inh-1: 6.2; DAX1 inh-2: inactive; hcDAF-12 act: 8.2; ssDAF-12 act: inactive; hgDAF12 agonist: 14; LXR ag: inactive; hcDAF12 ag: inactive; hgDAF12 ag: 15; LXRb DAF12 ctr: inactive

What do the screens show for `CCc1ccc(C2=NN(S(C)(=O)=O)C(c3cccs3)C2)cc1` (centres undefined)?
DAX1 inh-1: inactive; DAX1 inh-2: inactive; hcDAF-12 act: 12; ssDAF-12 act: 2.6; hgDAF12 agonist: 15; LXR ag: inactive; hcDAF12 ag: 6.1; hgDAF12 ag: 23; LXRb DAF12 ctr: inactive

Results for O=C(C1CCCN1S(=O)(=O)c1ccccc1[N+](=O)[O-])N1CCc2ccccc2C1 (centres undefined) ?
DAX1 inh-2: inactive; hcDAF-12 act: inactive; ssDAF-12 act: inactive; hgDAF12 agonist: inactive

What do the screens show for `Fc1ccccc1-c1ccc(/C=N/Nc2nc3ccccc3[nH]2)o1`?
DAX1 inh-1: inactive; DAX1 inh-2: inactive; hcDAF-12 act: 13; ssDAF-12 act: 3.4; hgDAF12 agonist: 21; LXR ag: inactive; hcDAF12 ag: 13; hgDAF12 ag: 18; LXRb DAF12 ctr: inactive

Results for Cc1ccc(/C=C/C(=O)c2nc3ccccc3[nH]2)cc1 ?
DAX1 inh-1: inactive; DAX1 inh-2: inactive; hcDAF-12 act: inactive; ssDAF-12 act: inactive; hgDAF12 agonist: inactive

Results for COC(=O)N1C[C@H](OC(=O)c2ccc(-c3ccccc3)cc2)[C@H]2C[C@@H]1c1ccccc1O2 ?
DAX1 inh-2: inactive; hcDAF-12 act: inactive; ssDAF-12 act: inactive; hgDAF12 agonist: inactive

Results for O=C(CSc1nnc(-c2ccccc2)n1-c1ccc(Cl)cc1)c1ccc(Cl)cc1 ?
DAX1 inh-2: inactive; hcDAF-12 act: inactive; ssDAF-12 act: inactive; hgDAF12 agonist: inactive

How did CCc1sc(C(=O)Nc2nc(C)cs2)cc1C do in these assays?
DAX1 inh-1: inactive; DAX1 inh-2: inactive; hcDAF-12 act: 9.2; ssDAF-12 act: inactive; hgDAF12 agonist: 15; LXR ag: inactive; hcDAF12 ag: 6.1; hgDAF12 ag: 17; LXRb DAF12 ctr: inactive

Results for COc1ccc2nc(SCC(C)=O)c(C#N)cc2c1 ?
DAX1 inh-1: 5.9; DAX1 inh-2: 3.9; hcDAF-12 act: 12; ssDAF-12 act: 2.5; hgDAF12 agonist: 19; LXR ag: inactive; hcDAF12 ag: 11; hgDAF12 ag: 25; LXRb DAF12 ctr: inactive

Results for Cc1nc2ccc([N+](=O)[O-])cc2nc1C ?
DAX1 inh-1: inactive; DAX1 inh-2: inactive; hcDAF-12 act: inactive; ssDAF-12 act: inactive; hgDAF12 agonist: inactive

What do the screens show for `COc1cc2ccccc2cc1C(=O)Nc1ccccc1Cl`?
DAX1 inh-1: 4.8; DAX1 inh-2: inactive; hcDAF-12 act: 12; ssDAF-12 act: 2.2; hgDAF12 agonist: 16; LXR ag: inactive; hcDAF12 ag: 15; hgDAF12 ag: 20; LXRb DAF12 ctr: inactive

Results for COC(=O)CSc1nnc(-c2ccc(NS(=O)(=O)c3ccc(C)c(C)c3)cc2)o1 ?
DAX1 inh-2: inactive; hcDAF-12 act: inactive; ssDAF-12 act: inactive; hgDAF12 agonist: inactive

What do the screens show for `COc1ccccc1NC(=O)C(C)OC(=O)CCNS(=O)(=O)c1ccc(C)c(C)c1` (centres undefined)?
DAX1 inh-1: inactive; DAX1 inh-2: inactive; hcDAF-12 act: inactive; ssDAF-12 act: inactive; hgDAF12 agonist: inactive

How did O=C(CN1C(=O)CCC1=O)Nc1nc(-c2nc3ccccc3s2)cs1 do in these assays?
DAX1 inh-1: inactive; DAX1 inh-2: 4.5; hcDAF-12 act: 7.6; ssDAF-12 act: 1.2; hgDAF12 agonist: 16; LXR ag: inactive; hcDAF12 ag: inactive; hgDAF12 ag: 12; LXRb DAF12 ctr: inactive

Results for O=C(Cn1nc(C(=O)O)c2ccccc2c1=O)Nc1cc(S(=O)(=O)N2CCOCC2)ccc1Cl ?
DAX1 inh-1: inactive; DAX1 inh-2: inactive; hcDAF-12 act: inactive; ssDAF-12 act: inactive; hgDAF12 agonist: inactive

What do the screens show for `COc1ccc2nc(NC(=O)c3cnccn3)sc2c1`?
DAX1 inh-1: inactive; DAX1 inh-2: 3.6; hcDAF-12 act: 8.6; ssDAF-12 act: 1.1; hgDAF12 agonist: 15; LXR ag: inactive; hcDAF12 ag: inactive; hgDAF12 ag: 15; LXRb DAF12 ctr: inactive

What do the screens show for `COc1ccc2[nH]c3nc(SC(C)C)nnc3c2c1`?
DAX1 inh-1: inactive; DAX1 inh-2: 3.9; hcDAF-12 act: 14; ssDAF-12 act: 1.5; hgDAF12 agonist: 21; LXR ag: inactive; hcDAF12 ag: 9.1; hgDAF12 ag: inactive; LXRb DAF12 ctr: inactive

What do the screens show for `Cc1ccc(-n2c(SCC(=O)Nc3ccccc3-c3ccccc3)nnc2-c2ccco2)cc1`?
DAX1 inh-2: inactive; hcDAF-12 act: inactive; ssDAF-12 act: inactive; hgDAF12 agonist: inactive

Screens (PubChem)
